According to the supplement of paper PMC7695840:
Structures can show the parent of a compound that is named as a salt.

Tests used:
[1] = system: Staphylococcus aureus MW2 delta-mecA (mecA-); assay: normalized GFP fluorescence (growth of mecA- strain) (fraction of control range); higher = more growth of mecA- strain; settings: compound concentration: 150 uM; cefoxitin: subinhibitory; fluorescent label: GFP
Outline: (§1)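 Pre-induced S. aureus MW2 mecA+ (DsRed) and ΔmecA (GFP) cells were mixed 1:1 in LB with a daily-set subinhibitory cefoxitin dose. They were dispensed at 5 µL/well onto 150 μM compound (1.5% DMSO) in 1536-well plates, single replicate. Growth was 20 h at 37 °C, 90% humidity, unshaken, and DsRed (540/590) and GFP (485/520) were then read. Each channel was scaled per plate between the medians of the single-strain controls. Plates with high No Treatment ratios and rows with DsRed/GFP >10 were excluded.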

[2] = system: Staphylococcus aureus MW2 (mecA+); assay: normalized DsRed fluorescence (growth of mecA+ strain) (fraction of control range); higher = more growth of mecA+ strain; settings: compound concentration: 150 uM; cefoxitin: subinhibitory; fluorescent label: DsRed
Outline: as §1

SMILES | normalized GFP fluorescence [1] | normalized DsRed fluorescence [2]
COc1cc(Nc2ncc(F)c(Nc3ccc4c(n3)N(COP(=O)(O)O)C(=O)C(C)(C)O4)n2)cc(OC)c1OC | 0.774 | 0.602
CC1=NN(c2ccccc2)C(=O)C1 [Edaravone (MCI-186)] | 0.706 | 0.531
OCCOCCN1CCN(C2=Nc3ccccc3Sc3ccccc32)CC1 [Quetiapine fumarate (Seroquel)] | 0.0887 | 1.15
CN1CC2c3ccccc3Oc3ccc(Cl)cc3C2C1 (centres undefined) [Asenapine] | 0.129 | 1.64
Cn1c(=O)c2[nH]cnc2n(C)c1=O [Aminophylline (Truphylline)] | 0.38 | 1.18
C[C@]12CCC(=O)C=C1CC[C@@H]1[C@@H]2[C@@H](O)C[C@@]2(C)[C@H]1CC[C@]2(O)C(=O)CO | 0.268 | 0.562
CN(C)CC/C=C1/c2ccccc2COc2ccc(CC(=O)O)cc21 [Olopatadine hydrochloride (Opatanol)] | 0.475 | 0.587
NS(=O)(=O)c1cc(C2(O)NC(=O)c3ccccc32)ccc1Cl (centres undefined) | 0.344 | 0.584
CC(C)(C)NC[C@H](O)COc1cccc2c1CCCC2=O | 0.401 | 0.5
CC(=O)Oc1cc2c(s1)CCN(C(C(=O)C1CC1)c1ccccc1F)C2 (centres undefined) [Prasugrel (Effient)] | 0.226 | 0.841
Nc1nc2[nH]cc(CCc3ccc(C(=O)N[C@@H](CCC(=O)O)C(=O)O)cc3)c2c(=O)[nH]1 | 0.937 | 0.63
NCCCC[C@H](N[C@@H](CCc1ccccc1)C(=O)O)C(=O)N1CCC[C@H]1C(=O)O | 0.972 | 0.642
CN(C)CCc1c[nH]c2ccc(CS(=O)(=O)N3CCCC3)cc12 | 0.546 | 1
CC12CCC(CC1=O)C2(C)C (centres undefined) | 0.212 | 1.15
C[C@H]1O[C@H](O[C@H]2[C@H](O)[C@@H](O)[C@@H](O[C@H]3[C@H](O)[C@@H](O)C(O)O[C@@H]3CO)O[C@@H]2CO)[C@H](O)[C@@H](O)[C@@H]1N[C@H]1C=C(CO)[C@@H](O)[C@H](O)[C@H]1O (some centres undefined) | 0.505 | 0.683
Cn1ncnc1[C@H]1c2n[nH]c(=O)c3cc(F)cc(c23)N[C@@H]1c1ccc(F)cc1 [Talazoparib (BMN 673)] | 0.42 | 0.777
CCc1cn([C@H]2C[C@H](O)[C@@H](CO)O2)c(=O)[nH]c1=O | 0.343 | 0.714
OCc1cccnc1 | 0.896 | 0.471
N=C(N)N | 0.207 | 0.654

SMILES | normalized GFP fluorescence [1] | normalized DsRed fluorescence [2]
CCCCC(=O)N(Cc1ccc(-c2ccccc2-c2nnn[nH]2)cc1)[C@H](C(=O)O)C(C)C | 0.105 | 0.898
CCN(CC)CCNC(=O)c1c(C)[nH]c(/C=C2\C(=O)Nc3ccc(F)cc32)c1C [Sunitinib Malate (Sutent)] | 0.0077 | 1.42
Cc1ccc(C)c(OCCCC(C)(C)C(=O)O)c1 | 0.121 | 1.54
C[N+](C)(C)CC(=O)O | 0.229 | 0.899
CNC[C@H](O)[C@@H](O)[C@H](O)[C@H](O)CO [Meglumine] | 0.21 | 0.823
CN1CCN2c3ccccc3Cc3ccccc3C2C1 (centres undefined) | 0.0802 | 1.52
CCCN1CCCC[C@H]1C(=O)Nc1c(C)cccc1C [Ropivacaine HCl] | 0.242 | 1.01
CCN(CC)C(=O)C1(c2ccccc2)CC1CN (centres undefined) | 0.155 | 0.617
COc1ccc(CC2c3cc(OC)c(OC)cc3CC[N+]2(C)CCC(=O)OCCCCCOC(=O)CC[N+]2(C)CCc3cc(OC)c(OC)cc3C2Cc2ccc(OC)c(OC)c2)cc1OC (centres undefined) | 0.325 | 0.862
CC(C)[N+]1(C)[C@@H]2CC[C@H]1C[C@@H](OC(=O)C(CO)c1ccccc1)C2 (some centres undefined) | 0.206 | 0.856
CC[C@H](C)C(=O)O[C@H]1C[C@@H](C)C=C2C=C[C@H](C)[C@H](CC[C@@H]3C[C@@H](O)CC(=O)O3)[C@H]21 | 0.345 | 0.697
CC(C)Cc1ccc(C(C)C(=O)O)cc1 (centres undefined) | 0.142 | 0.294
CCN(CC)C(=O)c1cccnc1 | 0.263 | 0.829
CN1CCC(OC(c2ccccc2)c2ccccc2)CC1 | 0.0847 | 1.1
CN(C)CCOC(c1ccccc1)c1ccccc1 | 0.272 | 0.789
COc1cc2nc(N3CCN(C(=O)c4ccco4)CC3)nc(N)c2cc1OC | 0.593 | 0.809
C=CC(=O)N1CCC[C@@H](n2nc(-c3ccc(Oc4ccccc4)cc3)c3c(N)ncnc32)C1 | 0.0101 | 1.1
CNC[C@@H](O)c1ccc(O)c(O)c1 [L-Adrenaline (Epinephrine)] | 0.385 | 0.715
